In PubChem BioAssay (NCI):
Compounds without any hit were thinned out: in the full panel of roughly 79,000, 15% have a hit. Values without a mark were called inactive. Active and inactive are the calls of the source. No stated cut-off is given here; in the data, active means growth inhibition above about 70%; inactive means the rest.

Columns and labels:
[1] = NCI Yeast Anticancer Drug Screen. Data for the rad50 strain (AID 155);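 further: 0% = growth of vehicle-only cultures of the same strain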; details: S. cerevisiae rad50 strain growth inhibition, stronger effect = higher value
Method in brief: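 Growth of the mutant yeast was measured after compound exposure and referenced to vehicle-treated cultures.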

[2] = NCI Yeast Anticancer Drug Screen. Data for the mec2-1 strain (AID 157); details: S. cerevisiae mec2-1 strain, stronger effect = higher value
Method in brief: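 mec2-1 yeast strain, carrying an alteration in DNA damage repair or cell cycle control, was exposed to compounds; growth inhibition was measured relative to vehicle-treated controls.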

[3] = NCI Yeast Anticancer Drug Screen. Data for the sgs1 mgt1 strain (AID 161);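 further: 0% = growth of cultures given vehicle only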; details: S. cerevisiae sgs1 mgt1 strain, stronger effect = higher value
Method in brief: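 Yeast cells carrying a defined DNA-repair defect were exposed to test compounds. Growth inhibition was measured relative to vehicle-treated controls.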

[4] = NCI Yeast Anticancer Drug Screen. Data for the cln2 rad14 strain (AID 165);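 further: 0% = growth equal to vehicle treated cultures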; details: S. cerevisiae cln2 rad14 strain, stronger effect = higher value
Method in brief: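 Yeast carrying cln2 and rad14 alterations (cell cycle control and DNA damage repair) were exposed to compounds. Growth inhibition was measured against vehicle-treated controls.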

[5] = NCI Yeast Anticancer Drug Screen. Data for the bub3 strain (AID 167); details: S. cerevisiae bub3 mutant strain, stronger effect = higher value
Method in brief: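 Whole-cell yeast assay. The mutant strain was incubated with compounds, and growth inhibition was determined by comparison with vehicle-treated cells.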

[6] = NCI Yeast Anticancer Drug Screen. Data for the mlh1 rad18 strain (AID 175); details: S. cerevisiae mlh1 rad18 strain growth inhibition, stronger effect = higher value
Method in brief: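 Growth inhibition of the yeast strain was measured after compound exposure and expressed relative to vehicle-treated controls. The strain carries defined defects in DNA damage repair.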

[7] = at 5.0 µM (retest, dose inferred, filed as 0.5)
[8] = at 50.0 µM (retest, dose inferred, filed as 5.0)

Structure (SMILES) | growth inhibition [1, 7] | growth inhibition [1, 8] | growth inhibition ([1]; at 50.0 µM) | growth inhibition [2, 7] | growth inhibition [2, 8] | growth inhibition ([2]; at 50.0 µM) | growth inhibition [3, 7] | growth inhibition [3, 8] | growth inhibition ([3]; at 50.0 µM) | growth inhibition [4, 7] [%] | growth inhibition [4, 8] | growth inhibition ([4]; at 50.0 µM) | growth inhibition [5, 7] | growth inhibition [5, 8] | growth inhibition ([5]; at 50.0 µM) | growth inhibition [6, 7] | growth inhibition [6, 8] | growth inhibition ([6]; at 50.0 µM)
O[C@H]1c2cccn2-c2ccccc2S[C@H]1c1ccccc1 | 12% | 99% (active) | 98.8% (active) | -6% | 99% (active) | 98.8% (active) | 3% | 97% (active) | 98.8% (active) | 6 | 99% (active) | 98.8% (active) | 10% | 98% (active) | 98.5% (active) | -4% | 99% (active) | 99% (active)
CCOC(=O)c1sc2[n+](c1C)C(=O)/C(=C/c1ccc([N+](=O)[O-])cc1)S2 | 4% | 71% (active) | 95.5% (active) | 4% | 74% (active) | 96.9% (active) | 16% | 86% (active) | 97% (active) | -4 | 79% (active) | 90.5% (active) | -23% | 46% | 96.8% (active) | 23% | 89% (active) | 97% (active)
C=CCc1cc([N+](=O)[O-])ccc1O | -4% | 80% (active) | 76.5% (active) | 1% | 85% (active) | 92.1% (active) | -2% | 87% (active) | 94.6% (active) | -3 | 85% (active) | 88.7% (active) | 3% | 85% (active) | 92.3% (active) | -4% | 93% (active) | 90.8% (active)
CCCCCCCCC1(C(=O)OCCN(CC)CC)CCCCC1 | 8% | 99% (active) | 99.8% (active) | 0% | 100% (active) | 99.8% (active) | 36% | 99% (active) | 99.5% (active) | 13 | 100% (active) | 99.8% (active) | 22% | 99% (active) | 99.2% (active) | 12% | 98% (active) | 99.7% (active)
COc1ccc(C(=O)C(C(c2ccccc2)N2CCc3ccccc3C2)N2CCc3ccccc3C2)cc1 (configuration not stated) | 3% | 22% | 27.4% | -2% | 2% | 15.2% | 0% | -6% | 12.2% | 2 | -27% | 26.9% | -3% | 4% | 78.3% (active) | -1% | 6% | 27.6%
O=C(Oc1ccc(O)c2ccccc12)c1ccccc1 | 0% | 2% | 98.7% (active) | -3% | 6% | 98.6% (active) | 1% | -16% | 98.3% (active) | -7 | -5% | 98.5% (active) | -5% | 5% | 98.5% (active) | -7% | 7% | 97.2% (active)
O=[N+]([O-])c1ccc2c(Nc3ccccc3-c3ccccc3Nc3c4ccccc4nc4cc([N+](=O)[O-])ccc34)c3ccccc3nc2c1 | 29% | 96% (active) | 90.9% (active) | 22% | 98% (active) | 90% (active) | 18% | 98% (active) | 91% (active) | 30 | 98% (active) | 90.8% (active) | 27% | 98% (active) | 87.4% (active) | 38% | 96% (active) | 88.9% (active)
COC(=O)Nc1nc2ccc(CCC(=O)c3c(C)oc(C)c3-c3ccc(NC(C)=O)cc3)cc2[nH]1 | 4% | 79% (active) | 58.1% | 4% | 55% | 37.3% | 5% | 78% (active) | 75.8% (active) | 6 | 67% | 27.4% | 5% | 70% (active) | 26.1% | -2% | 69% | 60.7%
Nc1ccc2ccc3cccc4ccc1c2c34 | 1% | 98% (active) | 90.3% (active) | -37% | 98% (active) | 0.45% | 1% | 98% (active) | 48.5% | -1 | 99% (active) | 62.5% | -2% | 98% (active) | 23.8% | 1% | 97% (active) | 88.9% (active)
Cn1c(-c2ccc(/C=N/NC(=S)N/N=C/c3ccc(-c4c[n+]5ccsc5n4C)cc3)cc2)c[n+]2ccsc12 | 72% (active) | 95% (active) | 88.6% (active) | 66% | 98% (active) | 91.2% (active) | 73% (active) | 98% (active) | 91.4% (active) | 34 | 91% (active) | 86.4% (active) | 60% | 89% (active) | 90.3% (active) | 72% (active) | 97% (active) | 88% (active)
CCCCCN(CCCCC)C(=O)CCl | -2% | 30% | 68.6% | -3% | 15% | 53.5% | -3% | 10% | 69.2% | 8 | 7% | -6.75% | 12% | 58% | 82.5% (active) | -1% | 23% | 85.3% (active)
COc1cccc2c1OC(c1ccc(C#N)cc1)C([N+](=O)[O-])=C2 (configuration not stated) | 84% (active) | 97% (active) | 86.2% (active) | 84% (active) | 98% (active) | 90.8% (active) | 87% (active) | 98% (active) | 87.2% (active) | 47 | 97% (active) | 89.8% (active) | 74% (active) | 98% (active) | 89.8% (active) | 92% (active) | 98% (active) | 83.5% (active)
CCN(CC)C(=O)C(C)OC(C)=O (configuration not stated) | -1% | 0% | -21.4% | 2% | 1% | 17.6% | 2% | -1% | -11.8% | -2 | -3% | -16% | 2% | -5% | 8.7% | 1% | 3% | 27.1%
O=C1OC(OCC#CCOC2OC(=O)C(Cl)=C2Cl)C(Cl)=C1Cl (configuration not stated) | 37% | 99% (active) | 99.4% (active) | 28% | 99% (active) | 99.7% (active) | 46% | 100% (active) | 99.3% (active) | 28 | 99% (active) | 97.8% (active) | 26% | 99% (active) | 98.3% (active) | 46% | 99% (active) | 99.5% (active)
Clc1ccc(N2CCN(CCCN3CCN(c4ccc(Cl)cc4)CC3)CC2)cc1 | -2% | 29% | 67.9% | -6% | 35% | 18.5% | -14% | 74% (active) | 81.2% (active) | -3 | 30% | 6.25% | -3% | 24% | 24.9% | 4% | 42% | 31.8%
C/C(O)=c1\cc(C#N)c(=C(C#N)C#N)nc1C | -4% | -3% | 8.05% | -2% | 1% | -0.15% | 2% | 5% | 1.15% | -1 | -8% | -3% | 3% | 11% | 10.6% | 0% | 3% | 46.4%
CCCCCCSc1nc2ccc(N=Cc3ccccc3O)cc2s1 | 90% (active) | 89% (active) | 81.8% (active) | 83% (active) | 91% (active) | 55.2% | 93% (active) | 88% (active) | 70.3% (active) | 58 | 65% | 48% | 55% | 86% (active) | 15.2% | 86% (active) | 88% (active) | 80.1% (active)
CCOC(=O)/C(=C\c1cccc(OC)c1)C(C)=O | -5% | 90% (active) | 90.2% (active) | -5% | 96% (active) | 91.7% (active) | -11% | 93% (active) | 90% (active) | -14 | 86% (active) | 84.3% (active) | 23% | 95% (active) | 88.3% (active) | -16% | 95% (active) | 88.3% (active)
COc1ccc(/C=C2/C(=O)N(C(=O)c3ccccc3O)N=C2C)cc1OC | 13% | 69% | 66.7% | -1% | 59% | 52.9% | 7% | 61% | 47.4% | 22 | 62% | 56.5% | 17% | 81% (active) | 76.5% (active) | 15% | 79% (active) | 54.6%
